{"source": "PubChem BioAssay AID2058", "about": "(Sanford-Burnham Center for Chemical Genomics, 2009)", "note": "Screen size: about 290,000 compounds; about 150 (0.052%) were called active.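 How the source made its calls: active means inhibition of at least 50% with at least 30 cells and total cytoplasm GFP at most 10,000,000; inconclusive means under 30 cells or total GFP of 10,000,000 plus; inactive means the rest.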 Only a selection was taken, and actives are over-represented in it overall. Measured potencies and affinities stand elsewhere.", "data": [{"target": "G-protein coupled receptor 35 (Homo sapiens) (UniProt Q9HC97)", "sequence (Q9HC97 whole entry, looked up)": "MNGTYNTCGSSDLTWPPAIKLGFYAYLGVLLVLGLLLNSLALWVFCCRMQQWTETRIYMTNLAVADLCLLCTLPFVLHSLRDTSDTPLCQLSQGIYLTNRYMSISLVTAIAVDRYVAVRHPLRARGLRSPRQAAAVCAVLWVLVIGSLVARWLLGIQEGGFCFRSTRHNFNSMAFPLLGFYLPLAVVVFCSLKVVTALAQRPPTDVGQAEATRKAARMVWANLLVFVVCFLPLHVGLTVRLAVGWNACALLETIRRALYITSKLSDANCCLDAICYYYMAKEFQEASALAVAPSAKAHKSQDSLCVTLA", "test": "inhibition of zaprinast-stimulated GPR35 beta-arrestin translocation – imaging, U2OS, beta-arrestin-GFP, zaprinast agonist, primary screen (AID 2058)", "conditions": "zaprinast antagonism, at 10 µM, stronger effect = higher value", "values": [{"smiles": "O=C(/C=C/c1cccs1)c1cc(Cl)ccc1O", "inhibition": "-8.1% (inactive)"}, {"smiles": "COc1ccc(NC(=O)/C(Cl)=C(/Cl)S(=O)Cc2ccccc2)cn1", "note": "(stereo not drawn)", "inhibition": "9.5% (inactive)"}, {"smiles": "COc1cccc(OC)c1OCc1cc(C2C3CCCC=C3C(C#N)=C(N)C2(C#N)C#N)c(C)cc1C", "note": "(stereo not drawn)", "inhibition": "7% (inactive)"}, {"smiles": "COc1ccc2nc3oc(C(=O)N4CCN(c5cccc(C(F)(F)F)c5)CC4)cc3cc2c1", "inhibition": "8.6% (inactive)"}, {"smiles": "N#CC1=C(N)C(C#N)(C#N)[C@H](c2cccnc2)[C@H]2CN(C(=O)OCc3ccccc3)CC=C12", "inhibition": "0.1% (inactive)"}, {"smiles": "C(/C=C/C=C/Nc1ccccc1)=Nc1ccccc1", "inhibition": "90.5% (active)"}, {"smiles": "CCn1c2ccccc2c2cc(NC(=O)c3ccc([N+](=O)[O-])cc3)ccc21", "inhibition": "-16.2% (inactive)"}, {"smiles": "Cc1ccc(-c2cc(-c3ccco3)c3c(N)c(C(=O)NN)oc3n2)cc1", "inhibition": "-7.6% (inactive)"}, {"smiles": "O=Cc1[nH]c2ccccc2c1N(C(=O)CCl)c1ccccc1", "inhibition": "-1.1% (inactive)"}, {"smiles": "COc1cccc(N2C(=O)CC(NNC(=O)c3cccs3)C2=O)c1", "note": "(stereo not drawn)", "inhibition": "-15.4% (inactive)"}, {"smiles": "Cc1ccc(/C=C2/SC(=S)N(CCC(=O)N3CCN(c4ccccc4)CC3)C2=O)cc1", "inhibition": "-11.1% (inactive)"}, {"smiles": "C=CCSc1n[nH]c(-c2cccs2)n1", "inhibition": "13.6% (inactive)"}, {"smiles": "O=C(Cc1cccc2ccccc12)Nc1cc(Cl)ccc1C(=O)O", "inhibition": "-3.5% (inactive)"}, {"smiles": "COc1ccc(NC(=S)N(CCN2CCOCC2)Cc2cc3cc4c(cc3[nH]c2=O)OCCO4)cc1", "inhibition": "98.1% (active)"}, {"smiles": "O=C(O)c1ccc(-c2sc(Nc3ccccc3)n[n+]2-c2ccc(F)cc2)cc1", "inhibition": "0.5% (inactive)"}, {"smiles": "CN(C)/C=C1\\SC(=S)N(c2ccc(F)cc2)C1=O", "inhibition": "9.5% (inactive)"}, {"smiles": "C[C@H](NC(=O)c1nc[nH]c1C(=O)N[C@H](C)c1ccccc1)C(=O)OC(C)(C)C", "inhibition": "5.8% (inactive)"}, {"smiles": "CC(/C=C1\\SC(=O)N(CC(=O)Nc2ccc(O)cc2)C1=O)=C\\c1ccccc1", "inhibition": "-6.3% (inactive)"}, {"smiles": "Cc1cc(-c2nn(-c3ccccc3F)cc2CN(C)CC(O)CO)c(C)s1", "note": "(stereo not drawn)", "inhibition": "103% (active)"}, {"smiles": "COc1ccc(C)cc1Nc1n[n+](-c2ccccc2)c(-c2ccc(SC)cc2)s1", "inhibition": "20.4% (inactive)"}, {"smiles": "Cc1ccc(C)c(NC(=O)Nc2ccc3c(c2)OCO3)c1", "inhibition": "-7.8% (inactive)"}, {"smiles": "O=C(NC1CCCc2ccccc21)c1cn2ccccc2n1", "note": "(stereo not drawn)", "inhibition": "13.2% (inactive)"}, {"smiles": "CN1C2C=C3C(C#N)=C(N)C(C#N)(C#N)[C@@H](c4ccsc4)[C@@H]3C1CC2", "note": "(stereo partly drawn)", "inhibition": "-6.4% (inactive)"}, {"smiles": "CCC(=O)Nc1ccc(C(=O)NNC(=O)c2ccc(C)cc2)cc1", "inhibition": "9.3% (inactive)"}, {"smiles": "CC(O)CSc1nc2c(c(=O)n(C)c(=O)n2C)n1CCCc1ccccc1", "note": "(stereo not drawn)", "inhibition": "18.8% (inactive)"}, {"smiles": "O=C(O)c1ccc(CSc2nc3ccc(NC(=O)c4ccccc4C(=O)O)cc3s2)cc1", "inhibition": "-3.4% (inactive)"}, {"smiles": "O=C(O)c1ccc(COc2ccccc2[N+](=O)[O-])o1", "inhibition": "9.8% (inactive)"}, {"smiles": "COc1cc(C(=O)Nc2ccc(C(N)=O)cc2)c([N+](=O)[O-])cc1OC", "inhibition": "3% (inactive)"}, {"smiles": "COc1ccc(C2c3c(ccc4ccccc34)Oc3ncn4nc(CO/N=C/c5ccccc5)nc4c32)cc1", "note": "(stereo not drawn)", "inhibition": "-1.8% (inactive)"}, {"smiles": "O=C(/C=C/c1ccccc1)NC(NC(=S)Nc1ccc(Cl)cc1)C(Cl)(Cl)Cl", "note": "(stereo not drawn)", "inhibition": "-0.3% (inactive)"}, {"smiles": "CCOc1cc(/C=C(\\C#N)c2nc3ccccc3[nH]2)ccc1OC(C)C(=O)O", "note": "(stereo not drawn)", "inhibition": "9.3% (inactive)"}, {"smiles": "CC(C)c1ccc[n+](-c2nc([O-])sc2C=O)c1", "inhibition": "-8.7% (inactive)"}, {"smiles": "Cc1ccc(C2(COC(=O)C(C)C)CO2)c(OC(=O)C(C)C)c1", "note": "(stereo not drawn)", "inhibition": "10.9% (inactive)"}, {"smiles": "Cc1ccc(C2C3CSCC=C3C(C#N)=C(N)C2(C#N)C#N)cc1", "note": "(stereo not drawn)", "inhibition": "1.6% (inactive)"}, {"smiles": "CS(=O)(=O)N1N=C(c2ccc(Br)cc2)CC1c1ccc2c(c1)OCO2", "note": "(stereo not drawn)", "inhibition": "20.6% (inactive)"}, {"smiles": "CCOC(=O)CC1C(=O)NCCN1c1nc2c(C)cccn2c(=O)c1/C=C1\\SC(=S)N(C(C)CC)C1=O", "note": "(stereo not drawn)", "inhibition": "55.7% (active)"}, {"smiles": "COc1cc(/C=N/NC(=O)CC2(C)OCCCO2)ccc1OCc1ccc(Cl)cc1Cl", "inhibition": "10.6% (inactive)"}, {"smiles": "COc1ccc(S(=O)(=O)N2CCOC2CNC(=O)C(=O)NCCc2c[nH]c3ccccc23)cc1", "note": "(stereo not drawn)", "inhibition": "4.5% (inactive)"}, {"smiles": "CC1(C)Cc2ccccc2/C(=C/C(=O)N2CCCCCC2)N1", "inhibition": "7.4% (inactive)"}, {"smiles": "O=S(=O)(Nc1nc2ccccc2nc1Cl)c1ccc(Cl)cc1", "inhibition": "-9.2% (inactive)"}, {"smiles": "COc1ccc(/C=C(\\C#N)C(=O)NC(C)c2ccccc2)cc1O", "note": "(stereo not drawn)", "inhibition": "9.9% (inactive)"}, {"smiles": "CNC(=O)/C=C1\\NC(C)(C)Cc2c1ccc1ccccc21", "inhibition": "7.2% (inactive)"}, {"smiles": "CC(C)c1ccc(/C=C2\\NC(=S)N(Cc3cccnc3)C2=O)cc1", "inhibition": "-2.8% (inactive)"}, {"smiles": "Cc1ccc(/C=C(/C#N)C(=O)NC(C)c2ccccc2)o1", "note": "(stereo not drawn)", "inhibition": "-7.7% (inactive)"}, {"smiles": "O=C(CSc1nnc(Cn2c(=O)sc3ccccc32)n1-c1ccccc1)NCC1CCCO1", "note": "(stereo not drawn)", "inhibition": "15.8% (inactive)"}, {"smiles": "COc1cccc(Nc2nc(N)c([N+](=O)[O-])c(N3CCOCC3)n2)c1", "inhibition": "0.4% (inactive)"}, {"smiles": "CCC(C)[C@H](NC(=O)N1CCn2c1nc1ccccc12)C(=O)NCC1CCCO1", "note": "(stereo partly drawn)", "inhibition": "-10.9% (inactive)"}, {"smiles": "CCCCc1nc(SCC(=O)Nc2nnc(CCCC)s2)n[nH]1", "inhibition": "-13.1% (inactive)"}, {"smiles": "N#C/C(=C\\c1ccccc1OCC(=O)O)c1nc2ccccc2[nH]1", "inhibition": "-0.8% (inactive)"}, {"smiles": "CCCCC1=CC2=CC(=O)C(C)(OC(=O)CC)C(=O)C2=CN1C(CO)CO", "note": "(stereo not drawn)", "inhibition": "-6.6% (inactive)"}, {"smiles": "Cc1c(C(=O)Nc2cccc(N(C)S(C)(=O)=O)c2)cccc1[N+](=O)[O-]", "inhibition": "-4.4% (inactive)"}, {"smiles": "COc1ccc(/C=C2\\SC(=S)N(CCCC(=O)Nc3ccc(O)cc3)C2=O)cc1", "inhibition": "44.8% (inactive)"}, {"smiles": "FC(F)(F)c1cnc(-c2cnc3c(-c4ccc(Cl)cc4)cnn3c2)c(Cl)c1", "inhibition": "2.1% (inactive)"}, {"smiles": "Cc1cc(SCC(=O)N/N=C/c2ccc(C(=O)O)cc2)nc2ccccc12", "inhibition": "1.1% (inactive)"}, {"smiles": "CCOc1ccccc1/C=N/NC(=O)Cc1csc(Nc2cccc(C(F)(F)F)c2)n1", "inhibition": "20% (inactive)"}, {"smiles": "Cc1oc(-c2ccc(Cl)cc2)nc1CS(=O)CC(=O)NCCCN(C)C1CCCCC1", "note": "(stereo not drawn)", "inhibition": "-9.6% (inactive)"}, {"smiles": "O=C(CCN1C(=O)S/C(=C\\c2ccc(Cl)cc2)C1=O)Nc1ccc(C(=O)O)cc1", "inhibition": "4.2% (inactive)"}, {"smiles": "CCN(CC)c1ccc(/C=C(\\C#N)c2nc(-c3cccs3)c(NC(C)=O)s2)cc1", "inhibition": "70.6% (active)"}]}]}
